The results in this text go back to PubChem BioAssay.

A short description of experiment [1]: Her2 expression decrease, cell viability multiplex – SKBR3 breast tumor cells, AlphaScreen, ATP viability, primary screen (AID 461;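 active = Her2 level under about 52% in both replicate screens, with viability over 70% of control, limit read from the data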;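 as to Her2 level: lower value means less Her2 protein in the cells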;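 as to viability: percent of carrier control wells set as 100% viability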). The note with it: SKBR3 Her2 protein level, 18-24 h, measured here: SKBR3 viability, ATP luminescence, at 10 µM. In general terms: In Alpha technology, singlet oxygen from a donor bead excites a nearby acceptor bead.
Experiment [2] has as its target Receptor tyrosine-protein kinase erbB-2 (Homo sapiens) (UniProt P04626). The experiment is described as above. The note with it: 18-24 h, at 10 µM, stronger effect = lower value.
The nature of experiment [3]: reduced viability of SK-BR-3 breast cancer cells – cell-based, 24 h, human, pilot screen (AID 572;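 active = viability at or below 10% of carrier control in both of two separate runs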;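 also: compound exposure lasted between 18 and 24 h rather than exactly 24 h; 100% = carrier-treated control wells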). The conditions noted are these: SK-BR-3 viability, CellTiter-Glo luminescence, at 10 µM, stronger effect = lower value. (In general: Cellular ATP, detected with luciferase, serves as a proxy for viable cell number.)
Experiment [4] can be described thus: HUVEC growth inhibition – cell-based, human, primary screen (AID 575;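 active = viability at or below 30% in both replicate assays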;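 also: 100% = median of untreated cell wells with 0.1% DMSO on each plate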). The conditions noted are these: HUVEC proliferation, CellTiter-Glo luminescence, 72 h; at 10 µM; stronger effect = lower value.
Experiment [5] is described as follows: H69AR cell proliferation blockers – human, duplicate replicates, primary screen (AID 580;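 active = viability at or under a set limit in both replicates, limit being median viability minus 3 SD, cut at about 48% in these data, passing the limit was not always enough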;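 also: 100% = mean luminescence of untreated wells and 0% = no signal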). The note with it: H69AR lung tumor cells viability, ATP luminescence, 72 h; at 10 µM; stronger effect = lower value.
Experiment [6] is described as follows: MRP1 drug-resistance reversers in H69AR cells – cell-based, doxorubicin co-treatment, pilot screen (AID 601;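 active = viability loss from added drug above about 55%, and viability with drug at most 40%, in both replicates, limit read from the data, passing the limit was not always enough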). The conditions noted are these: CellTiter-Glo, 72 h, at 10 µM; for differential viability (reversal): stronger effect = higher value.
The nature of experiment [7]: yeast transport mutant growth inhibition pilot in 384-well plates, post-Golgi transport modulator project (AID 636; in the data active = inhibition above about 31%). The conditions noted are these: absorbance 615 nm, about 18 h, stronger effect = higher value.
The nature of experiment [8]: growth suppression of yeast trafficking mutant, preliminary HTS, modulators of trafficking downstream of Golgi apparatus project, 1536-format plate, OD 615 nm (AID 637; in the data active = inhibition above about 30%). The conditions noted are these: yeast transport mutant growth, absorbance 615 nm, 18 h; stronger effect = higher value.
Experiment [9] in a line: S. cerevisiae growth inhibition in permissive medium (OD615), pilot counter-assay for S. cerevisiae lifespan shortening project, permissive growth control (AID 705). The note with it: OD615, 24 h, at 10 µM, stronger effect = higher value.
Experiment [10] in a line: S. cerevisiae growth inhibition in restrictive medium, OD615, pilot screen, restrictive growth control, yeast lifespan reduction project (AID 706;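 active = growth inhibition above a set limit, 3 SD over mean compound inhibition, in both replicates, cut at about 43% in these data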;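 also: modified DeaD lifespan yeast strain shifted to restrictive glucose medium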). The conditions noted are these: OD615, 48 h, at 10 µM, stronger effect = higher value.
Experiment [11] can be described thus: doxorubicin toxicity protection in MRP-1 cells – H69AR cells, CellTiter-Glo, duplicate, MRP-1 activator project, pilot screen (AID 807;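 active = viability increase at or above a cutoff of the median across tested compounds plus 3 SD, cut at about 8.5% in these data, passing the limit was not always enough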;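 also: compound pretreatment 18-22 h then 72 h combined with doxorubicin; 0% = doxorubicin alone and 100% = vehicle without doxorubicin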). The conditions noted are these: H69AR viability with doxorubicin, CellTiter-Glo luminescence; at 10 µM; stronger effect = higher value.
Experiment [12] can be described thus: viability of HCT116 without oncogenic beta-catenin – human colon tumor cells, pilot screen (AID 823;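 active = cell viability at or below a set limit in both duplicate runs, the limit being the all-compound median minus 4 SD, cut at about 23% in these data, passing the limit was not always enough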;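 also: 0% = wells killed by 20 µM Hyamine and 100% = untreated DMSO cell wells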). The note with it: HCT116 beta-catenin knockout viability, CellTiter-Glo, 60 h; at 10 µM; stronger effect = lower value.
Experiment [13] is described as follows: viability of PTEN-null HCT116 cells – cell-based, HCT116 clonal line, CellTiter-Glo, pilot screen (AID 824;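 active = viability at or below 27.92% in each of two runs, the all-compound median minus 4 SD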;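 also: 0% = 20 µM Hyamine control and 100% = vehicle cell control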). The conditions noted are these: HCT116 PTEN-deleted viability, 60 h, at 10 µM, stronger effect = lower value.
Experiment [14] in a line: RAM pathway blockade in budding yeast – dse1pr::URA3 reporter, 5-FOA selection, pilot screen (AID 869;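 active = inhibition over a set limit, the all-compound mean plus 3 SD, in both replicate runs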;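 also: 0% = DMSO wells with no growth and 100% = 10 µM 1-NA-PP1 with full growth; RAM network block rescues cells from 5-FOA so hits raise OD615 growth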). The conditions noted are these: S. cerevisiae dse1pr::URA3 5-FOA growth, OD615, 2 d; at 10 µM; stronger effect = higher value; strain carries analog-sensitive mutant Cbk1 kinase.
A short description of experiment [15]: RAM signaling pathway blockade in yeast – S. cerevisiae, Pdr1DBD-CYC8 efflux-inhibited sensitized strain, primary screen (AID 1298;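 active = RAM network inhibition above 8.4% in each of two replicates, 3 SD over the compound average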;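 also: 0% = DMSO untreated cells without growth and 100% = 10 µM 1-NA-PP1 full growth; higher means more yeast growth rescued from 5-FOA killing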). The conditions noted are these: S. cerevisiae cbk1-as DSE1-URA3 strain, 5-FOA growth OD615, 2 d; at 50 µM; stronger effect = higher value.
Setting [16] is: H69AR cells + 2 uM doxorubicin, measured here: viability with 2 uM doxorubicin, stronger effect = lower value.
Where [17] appears, read: H69AR cells, compound alone cytotoxicity.

Each structure is given as a SMILES string. Inconclusive results are not listed. Active and inactive are the calls of the source.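 The calls were made as follows, unless noted: active = growth inhibition above 25% in both replicates, a cutoff set 3 SD above the mean; inconclusive = above 25% in only one replicate; inactive = the rest.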

Sequence of Receptor tyrosine-protein kinase erbB-2 (Homo sapiens) (P04626 whole entry, looked up): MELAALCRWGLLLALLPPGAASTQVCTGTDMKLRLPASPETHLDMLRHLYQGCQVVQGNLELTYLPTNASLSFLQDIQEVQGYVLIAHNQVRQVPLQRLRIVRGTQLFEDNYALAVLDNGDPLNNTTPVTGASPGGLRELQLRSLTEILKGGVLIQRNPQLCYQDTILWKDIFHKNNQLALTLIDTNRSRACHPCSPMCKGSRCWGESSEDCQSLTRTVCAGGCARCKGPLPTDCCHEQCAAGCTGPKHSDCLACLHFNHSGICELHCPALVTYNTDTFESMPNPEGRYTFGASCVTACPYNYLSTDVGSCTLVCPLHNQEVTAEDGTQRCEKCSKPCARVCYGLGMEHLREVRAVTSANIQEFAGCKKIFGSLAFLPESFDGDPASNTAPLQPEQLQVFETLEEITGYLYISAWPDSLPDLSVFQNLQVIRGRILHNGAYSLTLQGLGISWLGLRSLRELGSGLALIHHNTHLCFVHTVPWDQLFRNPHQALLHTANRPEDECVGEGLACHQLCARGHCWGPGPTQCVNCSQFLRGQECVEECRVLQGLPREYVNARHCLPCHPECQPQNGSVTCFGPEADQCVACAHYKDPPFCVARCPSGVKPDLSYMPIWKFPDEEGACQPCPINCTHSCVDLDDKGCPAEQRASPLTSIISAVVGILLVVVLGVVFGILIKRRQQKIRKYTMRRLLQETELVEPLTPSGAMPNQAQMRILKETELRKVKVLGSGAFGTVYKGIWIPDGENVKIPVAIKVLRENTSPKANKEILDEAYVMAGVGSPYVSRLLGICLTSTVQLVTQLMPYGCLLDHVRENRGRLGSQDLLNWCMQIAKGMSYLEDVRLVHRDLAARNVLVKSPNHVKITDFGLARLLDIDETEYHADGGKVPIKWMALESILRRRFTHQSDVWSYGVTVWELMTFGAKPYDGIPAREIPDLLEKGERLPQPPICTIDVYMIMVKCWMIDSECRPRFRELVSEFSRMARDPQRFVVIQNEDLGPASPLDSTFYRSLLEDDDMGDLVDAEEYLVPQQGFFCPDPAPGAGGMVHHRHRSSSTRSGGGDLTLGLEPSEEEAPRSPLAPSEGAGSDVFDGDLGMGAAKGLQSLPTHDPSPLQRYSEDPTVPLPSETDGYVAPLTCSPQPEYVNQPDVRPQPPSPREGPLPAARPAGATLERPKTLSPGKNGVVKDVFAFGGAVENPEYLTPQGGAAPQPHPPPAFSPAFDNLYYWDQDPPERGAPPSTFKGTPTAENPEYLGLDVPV

Turning to `COc1ccc(CCNC(=O)c2cc3sc(Cl)cc3n2C)cc1OC`, the viability in [1] is 89.5%; in experiment [3], 89.5% (inactive); in experiment [4] it was 98.3% (inactive); in [5], 90.7% (inactive); in experiment [6] (setting [16]), 94.6%; in [6] (setting [17]) it was 90.7%. The viability in experiment [12] is 65.2% (inactive); in [13], 77.3% (inactive). In addition, in experiment [2], the Her2 level is 94% (inactive). In [6] (H69AR cells + 2 uM doxorubicin), the differential viability (reversal) was -3.9% (inactive). For the same compound, the figures for the inhibition in experiment [7], in [8] and in [14] were -3.59% (inactive), -8% (inactive) and 0.605% (inactive), respectively. In addition, the growth inhibition in experiment [9] was -5.07% (inactive); in experiment [10], 12.9% (inactive). Besides, in [11], the viability increase was 3.32% (inactive). In addition, in experiment [15], the RAM network inhibition is 1.25% (inactive).

Consider `CC(=O)Nc1cccc(NC(=O)CSc2nn3c(=O)c(C)nnc3s2)c1`, for which the viability in experiment [1] was 100%; in [3], 100% (inactive); in experiment [4], 76.8% (inactive); in [5], 90.8% (inactive); in experiment [6] (setting [16]), 75.3%; in experiment [6] (setting [17]), 90.8%. Besides, the viability was 110% (inactive) in experiment [12] and 103% (inactive) in experiment [13]. In addition, the Her2 level in experiment [2] is 91% (inactive). Also, the differential viability (reversal) in [6] (H69AR cells + 2 uM doxorubicin) is 15.5% (inactive). For the same compound, the results for the inhibition in experiment [7], in experiment [8] and in experiment [14] were -5.73% (inactive), -4.33% (inactive) and 1.29% (inactive), respectively. In addition, the growth inhibition in [9] was -3.39% (inactive); in [10], -16% (inactive). Also, the viability increase in [11] is 0.35% (inactive). Further, the RAM network inhibition in experiment [15] is 4.27% (inactive).

As to `Cc1cc(NC(=O)c2cccc(S(=O)(=O)N3CC(c4ccccc4)CC3=O)c2)no1` (centres undefined), the viability in [1] was 92%; in experiment [3] it was 92% (inactive); in experiment [4], 98.8% (inactive); in experiment [5], 97.6% (inactive); in experiment [6] (setting [16]) it was 91.3%; in experiment [6] (setting [17]) it was 97.6%. Moreover, the viability in experiment [12] was 96.8% (inactive); in [13], 90.5% (inactive). In addition, in [2], the Her2 level is 97.5% (inactive). Besides, in [6] (H69AR cells + 2 uM doxorubicin), the differential viability (reversal) was 6.25% (inactive). Further, the inhibition in experiment [7] was -6.4% (inactive); in experiment [8] it was 3.33% (inactive); in [14], 1.83% (inactive). Besides, the results for the growth inhibition in experiment [9] and in experiment [10] were -15.3% (inactive) and -8.59% (inactive), respectively. Besides, the viability increase in experiment [11] was 1.83% (inactive). Moreover, the RAM network inhibition in experiment [15] is 5.71% (inactive).

Take `COc1ccc(S(=O)(=O)N2CCCC2C(=O)Nc2ccc(O)cc2)cc1` (centres undefined): the viability in experiment [1] is 93.5%; in [3] it was 93.5% (inactive); in experiment [4] it was 92.6% (inactive); in experiment [5] it was 98.4% (inactive); in [6] (setting [16]), 94.4%; in experiment [6] (setting [17]), 98.4%. The viability in experiment [12] and in experiment [13] was 108% (inactive) in each case. Besides, the Her2 level in experiment [2] was 106% (inactive). Also, the differential viability (reversal) in [6] (H69AR cells + 2 uM doxorubicin) is 3.97% (inactive). In addition, the figures for the inhibition in experiment [7], in experiment [8] and in [14] were 0.13% (inactive), -4.92% (inactive) and 1.98% (inactive), respectively. Moreover, the growth inhibition in [9] is -1.65% (inactive); in experiment [10], 2.76% (inactive). Besides, the viability increase in experiment [11] is -0.78% (inactive). Also, the RAM network inhibition in experiment [15] was 4.8% (inactive).

Take `CCCC(=O)C1=C(N(C)c2ccccc2)CC(C)(C)C(C(=O)OC)C1=O` (centres undefined): the viability in [1] is 95%; in [3] it was 95% (inactive); in [4], 97.9% (inactive); in experiment [5], 94.4% (inactive); in experiment [6] (setting [16]), 93.2%; in experiment [6] (setting [17]), 94.4%. The viability is 93.7% (inactive) in experiment [12] and 92.9% (inactive) in experiment [13]. Besides, the Her2 level in experiment [2] is 81% (inactive). In experiment [6] (H69AR cells + 2 uM doxorubicin), the differential viability (reversal) is 1.22% (inactive). The figures for the inhibition in experiment [7], in experiment [8] and in [14] were -2.47% (inactive), -2.83% (inactive) and -0.705% (inactive), respectively. For the same compound, the growth inhibition was -1.78% (inactive) in experiment [9] and -2.86% (inactive) in [10]. Moreover, the viability increase in experiment [11] was -3.32% (inactive). Moreover, the RAM network inhibition in [15] was 0.26% (inactive).

For `O=C(c1ccc(Cl)s1)N1CCN(c2nc3ccccc3s2)CC1`, the viability in experiment [1] was 84%; in [3], 84% (inactive); in [4], 69.4% (inactive); in experiment [5], 85.9% (inactive); in [6] (setting [16]) it was 86.1%; in experiment [6] (setting [17]) it was 85.9%. Further, the figures for the viability in [12] and in experiment [13] were 81% (inactive) and 83.7% (inactive), respectively. Also, the Her2 level in [2] was 78% (inactive). In addition, the differential viability (reversal) in experiment [6] (H69AR cells + 2 uM doxorubicin) was -0.215% (inactive). Further, the results for the inhibition in experiment [7], in experiment [8] and in experiment [14] were -3.47% (inactive), 2.5% (inactive) and 2.66% (inactive), respectively. In addition, the growth inhibition in [9] is 3.6% (inactive); in experiment [10], -3.27% (inactive). In addition, in experiment [11], the viability increase is 0.2% (inactive). In addition, in experiment [15], the RAM network inhibition is 2.18% (inactive).

For `Cc1ccc(-n2c3c(cc(C(=O)NC4CCSC4=O)c2=O)C(=O)CC(C)(C)C3)cc1` (centres undefined), the viability was 101% in experiment [1]; 101% (inactive) in [3]; 85.4% (inactive) in experiment [4]; 85.3% (inactive) in experiment [5]; 70.7% in [6] (setting [16]); 85.3% in [6] (setting [17]). Also, the viability in experiment [12] is 99.1% (inactive); in [13], 101% (inactive). The Her2 level in experiment [2] was 99.5% (inactive). Also, the differential viability (reversal) in [6] (H69AR cells + 2 uM doxorubicin) is 14.6% (inactive). Further, the inhibition in [7] was -1.69% (inactive); in experiment [8] it was -0.67% (inactive); in experiment [14], 2.32% (inactive). Moreover, the figures for the growth inhibition in [9] and in experiment [10] were -1.71% (inactive) and -9.19% (inactive), respectively. Also, the viability increase in [11] is -2.78% (inactive). In addition, the RAM network inhibition in experiment [15] is 4.09% (inactive).

As usually defined, the viability is a read-out of living cells in per cent, often relative to untreated cells. Broadly, the inhibition is the drop in the measured response relative to a control, in per cent.
